Results taken from PubChem BioAssay (NCI).
This is part of a sample that, as a whole, favours compounds with a hit. Of some 83,000 tested, about 20% had one in any assay.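 For each line, cells grew in 96-well plates with the test compound present at a single concentration for 48 hours.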 Unmarked numbers belong to inactive results. Calls of active or inactive are those of the source. The calls were made as follows: active = growth percent below 10; inactive = the rest.

System: HL-60(TB) leukemia
Test: NCI-60 one-dose screen, 48 h (100 = growth as untreated, 0 = no growth, -100 = all killed)
Conditions: 10 µM unless noted

| SMILES | growth |
| --- | --- |
| O=C1/C(=C/c2ccccc2)CN(C(=O)c2cccnc2)C/C1=C\c1ccccc1 | -8.8% (active) |
| Cc1cc(-c2ccccc2)nc2ccccc12 | 90.8% |
| O=C1CC(c2ccc3c(c2)OCO3)Nc2cc3c(cc21)OCO3 (centres undefined) | -22.9% (active) |
| Oc1ccc(Cl)cc1-c1cc(-c2ccc(Cl)cc2)n[nH]1 | 60.4% |
| COc1cc2ncnc(Nc3ccc(S(=O)(=O)Nc4cc(C)on4)cc3)c2cc1OCCCN1CCN(c2ccc([N+](=O)[O-])cc2)CC1 | 118% |
| Cc1ccc2c3c(cccc13)-c1ccccc1C2=O | 99% |
| C=C1C(=O)O[C@H]2[C@H]1CC/C(Cn1cc(-c3ccc(OC)cc3)nn1)=C\CC[C@@]1(C)O[C@@H]21 | -35.2% (active) |
| COCCNC(=O)Nc1ccc2nc(-c3cccs3)c(-c3cccs3)nc2c1 | 81.5% |
| O=C1/C(=C/c2ccc(Cl)cc2)CCC/C1=C\c1ccc(Cl)cc1 | 83% |
| COc1cc(Cc2cc(-c3ccccc3)nn(Cc3ccccc3)c2=O)cc(OC)c1OC | 19.3% |
| COc1cc2c(cc1-c1c(C)noc1C)ncc1nc(C3CCCCC3)n([C@H](C)COC(F)F)c12 | 31% |
| COc1ccc(C(=O)/C=C/c2cccc([N+](=O)[O-])c2)c(OC)c1 | -10.4% (active) |
| CCC1CCc2nc3sc(C(=O)Nc4cccc(C)c4)c(N)c3cc2C1 (centres undefined) | 55.7% |
| O=C(NCCNc1nccc(-c2c(-c3cccc(O)c3)nc3sccn23)n1)c1ccc(N2CCOCC2)c(C(F)(F)F)c1 | 113% |
| CCOC(=O)Oc1c(OC)cc(C(=O)c2ccc(OC)c(O)c2OC)cc1OC | -32.6% (active) |
| COc1ccc2nc(Cl)c(/C=C/C(=O)c3ccc(NC(=O)CSc4nnc(-c5ccc(Cl)c(Cl)c5)n4-c4ccccc4)cc3)cc2c1 | 73.1% |
| Cc1cccc2c(=O)c3c(sc12)c(NCc1ccccc1)nc1ccccc13 | 95.5% |
| O=C(/C=C/c1cccc(Cl)c1)c1ccc(Nc2nc(Nc3ccc(F)cc3)nc(Nc3ccc(Cl)cc3)n2)cc1 | 52.8% |
| COc1ccc(-c2cn(-c3ccc(Cl)cc3)c(SCC(=O)c3ccc([N+](=O)[O-])cc3)n2)cc1 | 84% |
| Cc1cccc(C[C@H](NC(=O)Nc2ccc(Cl)cc2F)C(=O)N[C@@H]2C(=O)N3C[C@H](O)C[C@H]3C(=O)N3CCCC[C@H]3C(=O)N[C@@H](C)C(=O)N3C[C@H](C)C[C@H]3C(=O)O[C@H]2C)c1 | 6.77% (active) |

| SMILES | growth |
| --- | --- |
| COC(=O)[C@H](Cc1cn(C)cn1)NC(=O)[C@H](CC(C)C)NC(=O)Nc1cc(C(F)(F)F)cc(C(F)(F)F)c1 | -72.6% [100 µM] (active) |
| O=C(N/N=C/c1ccc([N+](=O)[O-])cc1)c1ccccc1Nc1ccnc(C(F)(F)F)c1 | 78.4% |
| Cc1cc(N=C2C=CC(=[N+](C)C)C=C2)c(N)cc1N | 122% |
| COc1cc(C(F)(F)F)ccc1-c1cc(-c2ccc(F)cc2)n[nH]1 | 115% |
| Nc1nnc(-c2ccc3ccccc3c2O)o1 | 102% |
| O=Nc1ccc(O)c(=O)cc1 | 4.36% (active) |
| O=C(O)c1occ(Cl)c1Cl | 75.3% |
| COc1ccc(/C(=C2/O[C@@H]([C@H]3COC(C)(C)O3)[C@H]3OC(C)(C)O[C@@H]23)c2cc(OC)c(OC)c(OC)c2)cc1O | -0.369% (active) |
| CCN(CC)C(=S)SCCO | 102% |
| CN(C)CCS(=O)(=O)CCN(C)C | 110% |
| CCNC(=O)c1[nH]cc(-c2ccc(OC)cc2)c1-c1cc(OC)cc(OC)c1 | 82.1% |
| CCCCCCCC(=O)SCC/C=C/[C@@H]1CC(=O)NCc2nc(cs2)C2=N[C@@](C)(CS2)C(=O)N[C@@H](C(C)C)C(=O)N1 | 8.7% (active) |
| COc1cccc(/C=C2\Oc3cc(OCCCN4CCCC4)ccc3C2=O)c1 | 81% |
| Cn1nnnc1-c1ccc(N)cc1 | 94.4% |
| c1ccc2c(c1)Sc1ccccc1S2 | 107% |
| COc1cc2c(cc1-c1c(C)noc1C)ncc1nc(C3CC3)n([C@H](C)COC(F)F)c12 | 31% |
| COc1ccc(S(=O)(=O)NC2c3ccccc3CC2O)cc1OC (centres undefined) | 103% |
| CCCCCCC/C=C/[C@H]1O[C@]23C(=O)C[C@@]4(C[C@@H](OC5OC(CO)C(O)C(O)C5O)C[C@@H]4[C@H]2C=C1C)OC3=O (some centres undefined) | -13.1% (active) |
| COc1c(C)c(C)c(OC)c2c1[nH]c(=O)c1c3cccnc3cn21 | 112% |
